In the library only some 11% were active in any assay of this set; here they are far more common.
ALDH1A1 inh = inhibitors of human aldehyde dehydrogenase 1A1; P00352; 7.3% of 220,000 active; AID 1030; Potency, µM (top dose mostly 75.3 µM), without a hit: at the top dose activity, negative = inhibition, hits mostly inhibitors; Purified ALDH1A1, NADH fluorescence, propionaldehyde substrate; active = well fitted inhibition curve with a large enough effect, not every such curve was filed as active; inconclusive = small, poorly fitted or top-dose-only effect, or another doubt; inactive = no such curve, though single readings can be large or run the other way;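 note: potency is the fitted concentration of half-maximal effect; plate controls were no enzyme wells and a reference inhibitor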
Target sequence (P00352 whole entry, looked up): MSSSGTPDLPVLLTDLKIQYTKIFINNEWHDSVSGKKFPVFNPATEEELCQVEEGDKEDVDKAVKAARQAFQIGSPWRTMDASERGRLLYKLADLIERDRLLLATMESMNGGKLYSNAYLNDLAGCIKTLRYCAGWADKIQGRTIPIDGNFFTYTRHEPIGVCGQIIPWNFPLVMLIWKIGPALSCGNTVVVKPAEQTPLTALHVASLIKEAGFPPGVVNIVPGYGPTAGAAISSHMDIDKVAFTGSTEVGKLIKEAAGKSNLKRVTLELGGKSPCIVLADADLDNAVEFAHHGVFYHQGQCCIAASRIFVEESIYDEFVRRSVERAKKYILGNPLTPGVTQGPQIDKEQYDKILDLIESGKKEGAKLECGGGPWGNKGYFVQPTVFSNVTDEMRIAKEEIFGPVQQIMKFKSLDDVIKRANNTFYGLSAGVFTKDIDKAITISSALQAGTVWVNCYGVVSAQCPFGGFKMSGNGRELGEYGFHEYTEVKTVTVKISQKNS
PNC inhibitor = perinucleolar compartment assembly inhibition. PC3M PTB-GFP, PNC prevalence imaging, 16 h; stronger effect = lower value. activity change (PNC), negative = inhibition, % at 10 µM. 3.1% of 140,000 active. AID 2417;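 active = readout at or below -70, meaning at least 70% loss of cells showing the perinucleolar compartment, a nuclear body marking cancer cells; inconclusive = readout between -30 and a set limit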;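 note: plate controls were DMSO wells for no effect and camptothecin positive control wells for full effect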
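PC3M cells stably expressing PTB-GFP, 750–1000 cells/well, treated 16 h at 37 °C with compound (23 nl of library stock), in duplicate. After paraformaldehyde fixation and Hoechst stain, imaged at 20x; PNC prevalence scored by image analysis.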
IMPase cell inh = cell-permeable inhibitors of inositol monophosphatase (IMPase) | P97697 | CHO-M1 cells, IP1 accumulation, HTRF TR-FRET ratio | inhibition (IP1 accumulation), % at 46.1 µM | 120,000 tested, under 10 active | AID 901; active = well fitted curve in the direction sought with a large enough effect in the signal ratio, not every such curve was filed as active; inconclusive = small, poorly fitted or top-dose-only effect, or a change in a side signal; inactive = no such curve, though single readings can be large or run the other way; the % refers to the signal ratio;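 note: cells stimulated with carbachol in lithium chloride buffer; plate controls were DMSO basal wells for no effect and reference inhibitor wells for full effect; higher means more IMPase inhibition seen as more IP1 and lower FRET ratio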
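CHO-M1 cells (CHO stably expressing M1 receptor), compound up to 46 uM final, stimulated with carbachol (50 uM as added) in buffer with 50mM LiCl, pH 7.4, 30 min at 37C. Cytosolic IP1 read by TR-FRET; AC50 from Hill fits.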
12-hLO inh = blocks human 12-lipoxygenase activity | purified 12-hLO, xylenol orange hydroperoxide absorbance | Potency, µM (series often up to 57.1 µM), for inactives: at the top dose activity change, negative = inhibition, actives largely listed as inhibitors | 0.12% of 150,000 active | AID 1452; note: potency is the fitted concentration of half-maximal effect; nearly all actives have a fitted effect of over 55% in size
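Hydroperoxide formation by human 12-lipoxygenase from 40 uM arachidonic acid was followed colorimetrically via ferric-xylenol orange complex, using the 573/405 nm absorbance ratio. Enzyme concentration was 150 nM, with 30 min reaction at room temperature.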
IMPase Li inh = cell-permeable IMPase inhibitors with lithium potentiation. 0.35% of 210,000 active. CHO-M1 cells, IP1 TR-FRET (IP-One), carbachol + lithium. Potency, µM (doses to about 59.4 µM), without a hit: top-dose activity, negative = IMPase inhibition, usual class: inhibitors;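 note: IP1 builds up when IMPase is blocked and the TR-FRET signal falls; potency is the fitted concentration of half-maximal effect; plate controls were basal vehicle for no effect and high inhibitor control for full effect; nearly all actives have a fitted effect of over 50% in size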
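CHO cells stably expressing M1 receptor (2000/well) were cultured 16–30 h, then exposed to compounds with a small lithium addition for 30 min at 37C. IP1 was measured by TR-FRET competition; AC50 from Hill fits.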
HPGD inh = blocks human HPGD enzyme activity. purified HPGD, NADH fluorescence kinetic, PGE2 substrate. Potency, µM, for inactives: at the highest dose activity change, negative = inhibition, actives largely listed as inhibitors. 4.3% of 150,000 active; active = well fitted inhibition curve with a large enough effect, not every such curve was filed as active; inconclusive = small, poorly fitted or top-dose-only effect, or another doubt; inactive = no such curve, though single readings can be large or run the other way; note: potency is the fitted concentration of half-maximal effect
Target sequence (P15428 whole entry, looked up): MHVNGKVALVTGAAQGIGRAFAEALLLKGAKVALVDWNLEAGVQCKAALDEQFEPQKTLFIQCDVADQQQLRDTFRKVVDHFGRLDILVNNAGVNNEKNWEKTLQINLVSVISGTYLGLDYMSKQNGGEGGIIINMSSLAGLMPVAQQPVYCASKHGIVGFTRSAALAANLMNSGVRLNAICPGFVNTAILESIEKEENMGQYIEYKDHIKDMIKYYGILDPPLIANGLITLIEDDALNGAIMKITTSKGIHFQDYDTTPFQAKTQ
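20 nM HPGD preincubated 15 min at room temperature with compound in 50 mM Tris-HCl pH 8, 0.01% Tween 20. Started with 1 mM NAD+ and 30 uM prostaglandin E2; NADH fluorescence (360/450 nm) read 5 times over 30-s intervals, last minus first.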
* = called active by the depositor; ? = inconclusive; . = not tested or not shown; ! = not confirmed by another sample; [ ] = remark or other dose. Unless noted, calls come from the whole dose curve; as a rule, active = well fitted curve in the direction sought with a large enough effect; inconclusive = small, poorly fitted or top-dose-only effect, or another doubt; inactive = no such curve, though single readings can be large; an effect the other way counts as inactive or inconclusive. Unless noted, % is set by controls: 0 for no effect and ±100 for the full control effect.

SMILES	ALDH1A1 inh	PNC inhibitor	IMPase cell inh	12-hLO inh	IMPase Li inh	HPGD inh
COC(=O)c1cccc(NC(=O)CSc2nnc(COc3ccccc3)n2C)c1	-3.7%	-126.1*	-4.3	-4.6%	11.8%[38.3 µM]	-21.3%
CN(C)C(=O)c1c(NC(=O)c2ccco2)sc2c1CCCCC2	?	-0.6	-6.9	-6.8%	5.4%	-15.9%
O=C(CCCSc1nnnn1-c1cccc2ccccc12)c1ccc(F)cc1	1.41µM*	24.2	5.0	-7.6%	8.9%[38.3 µM]	-22.0%
C[C@@H]1C(=O)N(C)C(=O)c2nc[nH]c21	.	.	-0.7	-3.7%	.	.
Cc1ccc(/C=[N+](\[O-])c2ccc(N(C)C)cc2)c2nsnc12	1.12µM*	.	.	.	107.4%	.
COC(=O)c1ccc(-n2c(C)cc(C(=O)CCl)c2C)cc1	0.447µM*	.	.	.	13.1%	.
O=S(=O)(CC12C3C4C5C1C2C(Br)(C43)C51OCCO1)c1ccccc1 (stereo not drawn)	11.2µM*	5.5	.	-3.9%	.	-6.1%
COc1ccc(NC(=S)c2ccncc2)cc1	-0.8%	-21.7	.	-2.4%	-1.6%	-4.8%
COc1ccc(-c2nc(-c3ccccc3)c(-c3ccc(F)cc3)[nH]2)c(OC)c1C	.	.	5.1	.	.	.
Cc1ccc(C(c2nnnn2CC2CCCO2)N2CCN(C)CC2)cc1 (stereo not drawn)	-0.1%	.	.	.	6.4%	.
O=C(O)[C@H]([C@H]1NCCS1)N1C(=O)c2ccccc2C1=O	.	.	.	0.0%[11.4 µM]	.	.
CCOC(N)=O	-8.4%	.	.	2.3%	2.2%	-4.2%
CCCCCCCC/C=C\CCCCCCCC(=O)NC(C)C(=O)O (stereo not drawn)	-0.3%	.	.	5.2%	16.0%	-1.2%
c1cc(CSc2ncnc3nc[nH]c23)ccn1	5.8%[13.5 µM]	.	.	3.9%[11.4 µM]	-6.9%	-4.7%
COC(=O)c1c(NC(=O)c2cccnc2)sc(C(=O)N(C)C)c1C	-5.5%	-12.6	.	2.1%	-6.3%	-24.2%
CCOC(=O)C1=C(N)N(c2ccccc2Oc2ccccc2)C(=O)C1	-1.9%	-18.6	9.1	-4.2%	-11.8%[38.3 µM]	3.7%
CCc1c(C)sc(NC(=O)c2cc(C3CC3)on2)c1C#N	?	28.5	-2.4	-1.4%	7.5%[38.3 µM]	-20.6%
CCCCN(C)Cc1c(C(=O)N2CCc3ccccc3C2)nc2ccc(Cl)cn12	?	.	.	.	12.8%	.
CC(=O)c1c(C)nc2cc(Cl)ccc2c1N	2.0%	-95.0*	-11.1	0.6%	15.8%[38.3 µM]	-2.5%
COc1ccccc1OCc1nnc(SCC(=O)Nc2ccc(C)cc2)n1C	-8.3%	-3.1	1.0	-2.4%	-17.8%[38.3 µM]	-6.6%
CCCCN1C(=O)C(O)(CC(=O)c2ccco2)c2cc(Br)ccc21 (stereo not drawn)	8.91µM*	-27.6	3.7	-1.6%	3.5%	2.1%
COc1ccc(CN2C(=O)CS(=O)CC2=O)cc1OC	8.91µM*	-25.6	8.4	0.8%	-1.4%	-12.5%
Cc1ccc(NC(=O)/C=C/c2ccc([N+](=O)[O-])s2)cc1	-2.7%	-17.0	.	-1.6%	-0.6%	-13.9%
CCOc1ccc(NCC(=O)Nc2ccc(C)cc2C)cc1	1.78µM*	20.3	-0.6	-16.0%	31.3%[38.3 µM]	-2.9%
CCSC1(SCC)N=C(N)C2(C#N)C(c3ccc(OC)c(OC)c3OC)C12C#N (stereo not drawn)	?	?	6.0	-12.4%	70.8%[38.3 µM]	8.91µM*
SMILES	ALDH1A1 inh	PNC inhibitor	IMPase cell inh	12-hLO inh	IMPase Li inh	HPGD inh
CCn1c2ccccc2c2nnc(SCC(=O)Nc3cc(C)on3)nc21	-13.4%	?	?	3.5%	11.2µM*	-19.3%
CCn1c(-c2ccc(Cl)cc2)n[nH]c1=S	-5.5%	2.5	-9.7	-3.5%	17.7%[38.3 µM]	-15.1%
CC1(C)CC(=O)C(N=Nc2cc3c(cc2[N+](=O)[O-])OCCO3)=C(O)C1	0.562µM*	.	.	.	16.2%	.
Cc1cc(=O)oc2cc(NC(=O)c3cc4ccccc4o3)ccc12	?	30.4	-2.3	-6.8%	2µM*	?
CCOC(=O)c1c(C)oc2c(Cl)cc(NS(=O)(=O)c3ccc(Cl)c(C)c3)cc12	.	.	-1.5	.	.	.
CCC(NC(=O)C1CCC1)c1ccccc1 (stereo not drawn)	2.4%	-100.0*	13.2	0.4%	3.2%	-10.7%
CC(C)CC(C(=O)OCC(=O)c1c(N)n(C)c(=O)n(C)c1=O)N1C(=O)C2CC=CCC2C1=O (stereo not drawn)	2.5%	.	.	.	-1.1%	.
Cc1ccnc(NC(=O)CCC(=O)N(CC(=O)NCc2ccccc2)Cc2cccs2)c1	15.8µM*	.	.	.	2.0%	.
CC(C)CNC(=O)c1nc(-c2ccccc2)n(-c2ccccc2)n1	12.6µM*	?	5.0	-8.1%	11.4%[38.3 µM]	-1.8%
COc1ccc2cc(CN(CCCN3CCOCC3)Cc3nnnn3C3CCCCC3)c(=O)[nH]c2c1	12.6µM*	25.5	0.1	0.8%	-4.1%[38.3 µM]	-2.9%
COc1ccc(NC(=O)c2ccco2)cc1NC(=O)COc1ccc(Cl)c(C)c1	.	.	-0.2	.	.	.
COC(=O)c1ccc(C(NC(=O)OCc2ccccc2)/C(=C/[C@@H](C)C(=O)N(C)Cc2cccnc2)c2cccnc2)cc1 (stereo partly drawn)	-0.1%	.	.	0.5%	-1.0%	-2.7%
C[C@H]1C2=C3C(CC[C@H]4C(OCc5ccc(F)cc5C(F)(F)F)OC[C@](C)([C@@H]34)N(C(=O)OC(C)(C)C)C2)C(CO)C1CO (stereo partly drawn)	3.9%	.	.	-1.6%	6.4%	-17.3%
CCSc1nnc(NC(=O)CSc2nnc(CNC(=O)c3ccccc3F)o2)s1	?	-123.8*	.	-1.0%	-4.7%	-17.3%
O=C(COC(=O)c1ccc(NS(=O)(=O)c2cccs2)cc1)Nc1nc2c(F)c(F)c(F)cc2s1	0.2%	.	.	.	2.0%	.
Cc1ccc(NC(=S)NCc2ccccc2)cc1S(=O)(=O)N1CCCCC1	?	.	.	.	15.3%	.
O=C(Nc1ccc(CN2CCOCC2)cc1)c1ccc(-c2ccc(Cl)cc2Cl)o1	10µM*	.	.	.	15.4%	.
CC(C)NC1(C(N)=O)CCN(Cc2ccccc2)CC1	?	.	.	0.8%[11.4 µM]	3.2%	-2.1%
CC(=O)Oc1ccc2c(c1)Oc1cc(OC(C)=O)ccc1C21OC(=O)c2ccccc21	?	-100.0*	5.2	-3.7%	-2.8%	-18.8%
Cc1cccc(Nc2cc(Cl)nc(SCC(=O)O)n2)c1C	10µM*!	.	-2.7	0.8%	-1.9%	25.1µM*!
CCOc1ccc(C(=O)Nc2ccc3c(c2)OCO3)cc1OCC	0.5%	?	3.0	-0.8%	-7.3%[38.3 µM]	-3.5%
COc1ccc2cc(C(=O)c3ccccc3)c(=O)oc2c1	14.1µM*	32.1	9.3	-8.6%	-13.4%[38.3 µM]	-12.4%
Cc1ccccc1OCCN1C(=O)C(=O)c2cccc(C)c21	0.224µM*	138.5	.	-1.3%	2.5%	-21.3%
Cc1cc(C(=O)Nc2ccc(N3CCCC3)c(Cl)c2)ccc1[N+](=O)[O-]	20µM*	4.7	.	-1.3%	4.8%	-11.2%
